Reference: PubChem BioAssay (Tox21)
Inconclusive results are not listed. Where a call stands in place of a potency, no number is given. Active and inactive are the calls of the source. Calls follow the shape of the full dose curve.

Experiment: qHTS assay for small molecule agonists of the p53 signaling pathway - cell viability (AID 651633);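 also: p53RE-bla HCT reporter cells with a stable beta-lactamase p53 reporter; nearly all actives have a fitted effect of over 30% in size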
Conditions: p53RE-bla HCT-116 viability, ATP luminescence, 16 h; series mostly up to 83.3 µM
Procedure, shortened: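 p53RE-bla cells were treated with compound for 16 hours at 37 C. Cytotoxicity was then measured as CellTiter-Glo luminescence after 30 min at room temperature.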
With `CCN(CCO)CCO` the Potency was “inactive”. For `C=CCc1cc(OC)c2c(c1)OCO2`, the Potency was “inactive”. With `CC(C)(C1CCC(O)CC1)C1CCC(O)CC1` (configuration not stated) the Potency was “inactive”. With `COc1cccc(C=O)c1` the Potency was “inactive”. In the case of `C=CC1(C)OC(=O)N(c2cc(Cl)cc(Cl)c2)C1=O` (configuration not stated), the Potency was “inactive”. With `CNC(=O)NC(O)C(Cl)(Cl)Cl` (configuration not stated) the Potency was “inactive”. With `COC(=O)[C@@H](N)CCCN/C(N)=N/[N+](=O)[O-]` the Potency was “inactive”. For `CC(C)(O)C(Cl)(Cl)Cl`, the Potency was “inactive”. For `CCCC(C)(COC(N)=O)COC(N)=O`, the Potency was “inactive”. For `Cc1cc(OC(=O)N(C)C)nn1C(=O)N(C)C`, the Potency was “inactive”. In the case of `CS(=O)(=O)Cl`, the Potency was “inactive”. With `NCC1(CC(=O)O)CCCCC1` the Potency was “inactive”. In the case of `COc1ccccc1OC`, the Potency was “inactive”. In the case of `[P]#[In]`, the Potency was “inactive”. With `O=C(Cl)/C=C/C(=O)Cl` the Potency was “inactive”. For `CCOC(=O)NC(C)(C)Cc1ccc(Cl)cc1`, the Potency was “inactive”. For `O=c1[nH]oc2c1CCNC2`, the Potency was “inactive”. In the case of `O=C(Cl)C(Cl)(Cl)Cl`, the Potency was “inactive”. For `N#CN=C1SCCN1Cc1ccc(Cl)nc1`, the Potency was “inactive”. With `CN(CCO)CCO` the Potency was “inactive”. For `COC(=O)c1ccccc1CS(=O)(=O)NC(=O)Nc1nc(OC)cc(OC)n1`, the Potency was “inactive”. With `CCOC1Oc2ccc(OS(C)(=O)=O)cc2C1(C)C` (configuration not stated) the Potency was “inactive”. In the case of `C[N+]1(C)CCCCC1`, the Potency was “inactive”. With `Cc1ccc(-c2nc3ccc(C)cn3c2CC(=O)N(C)C)cc1` the Potency was “inactive”. With `COc1cc(CCN)cc(OC)c1OC` the Potency was “inactive”. For `CC(=O)OCC1=C(C(=O)O)N2C(=O)[C@@H](N)[C@H]2SC1`, the Potency was “inactive”. In the case of `O=P(O)(O)c1ccccc1`, the Potency was “inactive”. With `Oc1ccc(Cc2ccc(O)cc2)cc1` the Potency was “inactive”. For `C=C1CC[C@@]2(O)[C@H]3Cc4ccc(O)c5c4[C@@]2(CCN3CC2CC2)[C@H]1O5`, the Potency was “inactive”. In the case of `CCC(C(N)=O)N1CCCC1=O` (configuration not stated), the Potency was “inactive”. With `CN(C)CCc1c[nH]c2cccc(OP(=O)(O)O)c12` the Potency was “inactive”. For `CCC1(c2ccccc2)C(=O)N(COC)C(=O)N(COC)C1=O`, the Potency was “inactive”. For `CCCCCCCCSC(=O)Oc1cc(Cl)nnc1-c1ccccc1`, the Potency was “inactive”. With `CCOP(=S)(OCC)Oc1ccc(Cl)cc1Cl` the Potency was “inactive”. With `O=[N+]([O-])CCO` the Potency was “inactive”. In the case of `BrCc1ccc(Br)cc1`, the Potency was “inactive”. For `C[C@H](N)C(=O)c1ccccc1`, the Potency was “inactive”. In the case of `CCc1cc(OC)c(C[C@H](C)N)cc1OC`, the Potency was “inactive”. With `COC(=O)c1ccc(CBr)cc1` the Potency was “inactive”. In the case of `CCN[C@@H](C)Cc1cccc(C(F)(F)F)c1`, the Potency was “inactive”.

Experiment: qHTS assay for small molecules that induce genotoxicity in human embryonic kidney cells expressing luciferase-tagged ATAD5 - cell viability (AID 651634); also: nearly all actives have a fitted effect of over 25% in size
Conditions: HEK293T ATAD5-luc cells viability, CellTiter-Fluor, 15.5 h; series mostly up to 83.3 µM
Procedure, shortened: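 After 15.5 hr incubation with compound at 37C, 5% CO2, HEK293T ATAD5-luciferase cells received CellTiter-Fluor reagent; fluorescence intensity was quantified following 30 min at 37C.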
For `CCN(CCO)CCO`, the Potency was “inactive”. With `C=CCc1cc(OC)c2c(c1)OCO2` the Potency was “inactive”. With `CC(C)(C1CCC(O)CC1)C1CCC(O)CC1` (configuration not stated) the Potency was “inactive”. For `COc1cccc(C=O)c1`, the Potency was “inactive”. In the case of `C=CC1(C)OC(=O)N(c2cc(Cl)cc(Cl)c2)C1=O` (configuration not stated), the Potency was “inactive”. With `CNC(=O)NC(O)C(Cl)(Cl)Cl` (configuration not stated) the Potency was “inactive”. With `COC(=O)[C@@H](N)CCCN/C(N)=N/[N+](=O)[O-]` the Potency was “inactive”. In the case of `CC(C)(O)C(Cl)(Cl)Cl`, the Potency was “inactive”. With `CCCC(C)(COC(N)=O)COC(N)=O` the Potency was “inactive”. With `Cc1cc(OC(=O)N(C)C)nn1C(=O)N(C)C` the Potency was “inactive”. In the case of `CS(=O)(=O)Cl`, the Potency was “inactive”. With `NCC1(CC(=O)O)CCCCC1` the Potency was “inactive”. In the case of `COc1ccccc1OC`, the Potency was “inactive”. With `[P]#[In]` the Potency was “inactive”. With `O=C(Cl)/C=C/C(=O)Cl` the Potency was “inactive”. With `O=C(Cl)C(Cl)(Cl)Cl` the Potency was “inactive”. With `N#CN=C1SCCN1Cc1ccc(Cl)nc1` the Potency was “inactive”. With `CN(CCO)CCO` the Potency was “inactive”. With `COC(=O)c1ccccc1CS(=O)(=O)NC(=O)Nc1nc(OC)cc(OC)n1` the Potency was “inactive”. For `CCOC1Oc2ccc(OS(C)(=O)=O)cc2C1(C)C` (configuration not stated), the Potency was “inactive”. With `C[N+]1(C)CCCCC1` the Potency was “inactive”. With `Cc1ccc(-c2nc3ccc(C)cn3c2CC(=O)N(C)C)cc1` the Potency was “inactive”. With `COc1cc(CCN)cc(OC)c1OC` the Potency was “inactive”. With `CC(=O)OCC1=C(C(=O)O)N2C(=O)[C@@H](N)[C@H]2SC1` the Potency was “inactive”. With `O=P(O)(O)c1ccccc1` the Potency was “inactive”. In the case of `Oc1ccc(Cc2ccc(O)cc2)cc1`, the Potency was “inactive”. With `C=C1CC[C@@]2(O)[C@H]3Cc4ccc(O)c5c4[C@@]2(CCN3CC2CC2)[C@H]1O5` the Potency was “inactive”. For `CCC(C(N)=O)N1CCCC1=O` (configuration not stated), the Potency was “inactive”. For `CN(C)CCc1c[nH]c2cccc(OP(=O)(O)O)c12`, the Potency was “inactive”. For `CCC1(c2ccccc2)C(=O)N(COC)C(=O)N(COC)C1=O`, the Potency was “inactive”. For `CCCCCCCCSC(=O)Oc1cc(Cl)nnc1-c1ccccc1`, the Potency was “inactive”. For `CCOP(=S)(OCC)Oc1ccc(Cl)cc1Cl`, the Potency was “inactive”. In the case of `BrCc1ccc(Br)cc1`, the Potency was “inactive”. With `C[C@H](N)C(=O)c1ccccc1` the Potency was “inactive”. In the case of `CCc1cc(OC)c(C[C@H](C)N)cc1OC`, the Potency was “inactive”. For `CCN[C@@H](C)Cc1cccc(C(F)(F)F)c1`, the Potency was “inactive”.

Experiment: qHTS assay for small molecule disruptors of the mitochondrial membrane potential - cell viability (AID 720634);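 also: human HepG2 liver cancer cells; nearly all actives have a fitted effect of over 20% in size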
Conditions: HepG2 viability, ATP luminescence (CellTiter-Glo), 1 h; series mostly up to 83.2 µM
Procedure, shortened: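 ATP-based luminescent viability readout (CellTiter-Glo, 30 min, room temperature) in HepG2 cells multiplexed with the m-MPI membrane potential dye; compound exposure lasted 1 hr at 37 C.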
With `CCN(CCO)CCO` the Potency was “inactive”. For `C=CCc1cc(OC)c2c(c1)OCO2`, the Potency was “inactive”. With `CC(C)(C1CCC(O)CC1)C1CCC(O)CC1` (configuration not stated) the Potency was “inactive”. In the case of `COc1cccc(C=O)c1`, the Potency was “inactive”. In the case of `C=CC1(C)OC(=O)N(c2cc(Cl)cc(Cl)c2)C1=O` (configuration not stated), the Potency was “inactive”. For `CNC(=O)NC(O)C(Cl)(Cl)Cl` (configuration not stated), the Potency was “inactive”. For `COC(=O)[C@@H](N)CCCN/C(N)=N/[N+](=O)[O-]`, the Potency was “inactive”. With `CC(C)(O)C(Cl)(Cl)Cl` the Potency was “inactive”. In the case of `CCCC(C)(COC(N)=O)COC(N)=O`, the Potency was “inactive”. For `Cc1cc(OC(=O)N(C)C)nn1C(=O)N(C)C`, the Potency was “inactive”. For `CS(=O)(=O)Cl`, the Potency was “inactive”. For `NCC1(CC(=O)O)CCCCC1`, the Potency was “inactive”. With `COc1ccccc1OC` the Potency was “inactive”. With `[P]#[In]` the Potency was “inactive”. In the case of `O=C(Cl)/C=C/C(=O)Cl`, the Potency was “inactive”. With `CCOC(=O)NC(C)(C)Cc1ccc(Cl)cc1` the Potency was “inactive”. In the case of `O=C(Cl)C(Cl)(Cl)Cl`, the Potency was “inactive”. In the case of `N#CN=C1SCCN1Cc1ccc(Cl)nc1`, the Potency was “inactive”. With `CN(CCO)CCO` the Potency was “inactive”. In the case of `COC(=O)c1ccccc1CS(=O)(=O)NC(=O)Nc1nc(OC)cc(OC)n1`, the Potency was “inactive”. For `CCOC1Oc2ccc(OS(C)(=O)=O)cc2C1(C)C` (configuration not stated), the Potency was “inactive”. For `C[N+]1(C)CCCCC1`, the Potency was “inactive”. In the case of `COc1cc(CCN)cc(OC)c1OC`, the Potency was “inactive”. For `CC(=O)OCC1=C(C(=O)O)N2C(=O)[C@@H](N)[C@H]2SC1`, the Potency was “inactive”. With `O=P(O)(O)c1ccccc1` the Potency was “inactive”. In the case of `Oc1ccc(Cc2ccc(O)cc2)cc1`, the Potency was “inactive”. For `C=C1CC[C@@]2(O)[C@H]3Cc4ccc(O)c5c4[C@@]2(CCN3CC2CC2)[C@H]1O5`, the Potency was “inactive”. With `CCC(C(N)=O)N1CCCC1=O` (configuration not stated) the Potency was “inactive”. For `CN(C)CCc1c[nH]c2cccc(OP(=O)(O)O)c12`, the Potency was “inactive”. For `CCC1(c2ccccc2)C(=O)N(COC)C(=O)N(COC)C1=O`, the Potency was “inactive”. In the case of `CCCCCCCCSC(=O)Oc1cc(Cl)nnc1-c1ccccc1`, the Potency was “inactive”. With `BrCc1ccc(Br)cc1` the Potency was “inactive”. With `C[C@H](N)C(=O)c1ccccc1` the Potency was “inactive”. With `CCc1cc(OC)c(C[C@H](C)N)cc1OC` the Potency was “inactive”. For `COC(=O)c1ccc(CBr)cc1`, the Potency was “inactive”. For `CCN[C@@H](C)Cc1cccc(C(F)(F)F)c1`, the Potency was “inactive”.
